# Assay outcomes as filed in PubChem BioAssay.
# IL1B secr inh = inhibitors of inflammasome signaling (IL-1 beta secretion); activity change, % at 57.5 µM; 360,000 compounds, 4.7% hits; THP-1 LPS/ATP IL-1B secretion, AlphaLISA, 16 h; active compounds read low; in the data active = activity change below about -50%; inconclusive = mostly about -30% to -49%; also: % is scaled to controls: 0 for no effect and ±100 for the full control effect
#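 THP-1 cells pretreated 1 hr with compounds (up to 57.5 uM final), then stimulated with LPS (250 ng/mL final) plus ATP (1.25 mM final); secreted IL-1B measured by AlphaLISA after 16 hr, decreased signal indicating inhibition.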
# TDP1 block = blocks human tyrosyl-DNA phosphodiesterase 1; Q9NUW8; recombinant TDP1, AlphaScreen DNA substrate cleavage; Potency, µM (series often up to 130 µM), inactives show at the highest dose activity change, negative = inhibition, most hits filed as inhibitors; 350,000 compounds, 0.28% hits; AID 485290; also: potency is read from the fitted curve at half-maximal effect; % is scaled to controls: 0 for no effect and ±100 for the full control effect; nearly all actives have a fitted effect of over 40% in size
# Target sequence (Q9NUW8 whole entry, looked up): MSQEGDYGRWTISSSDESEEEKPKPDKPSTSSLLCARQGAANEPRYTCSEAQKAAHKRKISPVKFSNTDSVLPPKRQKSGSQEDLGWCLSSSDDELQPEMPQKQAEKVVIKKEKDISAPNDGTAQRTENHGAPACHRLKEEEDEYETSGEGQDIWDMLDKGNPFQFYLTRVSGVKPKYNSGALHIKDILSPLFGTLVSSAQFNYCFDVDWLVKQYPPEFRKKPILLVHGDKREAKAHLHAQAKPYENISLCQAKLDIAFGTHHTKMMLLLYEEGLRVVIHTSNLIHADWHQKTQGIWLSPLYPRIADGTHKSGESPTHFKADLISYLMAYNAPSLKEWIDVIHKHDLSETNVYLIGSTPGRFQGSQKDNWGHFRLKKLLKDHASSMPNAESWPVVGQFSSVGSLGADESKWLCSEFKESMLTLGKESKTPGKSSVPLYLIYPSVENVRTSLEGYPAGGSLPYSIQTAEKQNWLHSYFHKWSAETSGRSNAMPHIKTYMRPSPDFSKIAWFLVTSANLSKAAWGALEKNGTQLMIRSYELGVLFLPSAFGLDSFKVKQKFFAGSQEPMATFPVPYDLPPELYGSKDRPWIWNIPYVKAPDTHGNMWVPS
#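 Recombinant human Tdp1 (E. coli-expressed, 1 nM final) preincubated with compounds 15 min at room temperature, then 5'-biotin/3'-phosphotyrosine-FITC DNA substrate (15 nM final) added for 5 min. AlphaScreen beads (10 ug/ml final) added 10 min; cleavage lowers signal.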
# DT40 TDP1 CPT = DT40-hTDP1 cell growth loss with CPT; AID 686979; Potency, µM (top dose mostly 46.2 µM), inactives show at the top dose activity change, negative = growth inhibition, usual class: inhibitors; 420,000 compounds, 12% hits; chicken DT40 Tdp1-/-;hTDP1 cells + 20 nM CPT, ATP luminescence, 48 h; also: potency is read from the fitted curve at half-maximal effect; % is scaled to controls: 0 for no effect and ±100 for the full control effect; nearly all actives have a fitted effect of over 55% in size
#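 Cell growth measured by CellTiter-Glo luminescence after a minimum 48 h, 37 C compound exposure with 20 nM CPT in Tdp1-knockout DT40 cells stably expressing hTDP1, seeded 400/well; qHTS titration format.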
# TGFb inhibitor = blocks TGF-b signaling; Potency, µM (series often up to 46.1 µM), for inactives: top-dose activity, negative = inhibition, hits mostly inhibitors; HepG2 CAGA-GFP TGF-b/SMAD3 reporter, GFP fluorescence, 18 h; TGF-beta stimulated, 500 pg/mL final; 410,000 compounds, 1.2% hits; AID 588855; also: potency is read from the fitted curve at half-maximal effect; % is scaled to controls: 0 for no effect and ±100 for the full control effect; nearly all actives have a fitted effect of over 65% in size
#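 Per well, imaged GFP fluorescence of HEPG2 CAGA-GFP cells gives the signal; cells get compound, then TGF-beta (500 pg/mL final), 18 h at 37 degrees C; %Activity versus -TGF-beta and +DMSO controls.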
# HepG2 tox = kills HepG2 cells in TGF-b inhibitor counter-screen; HepG2 CAGA-GFP viability, ATP luminescence, 18 h; Potency, µM (doses to about 46.1 µM), for inactives: at the highest dose activity change, negative = cytotoxicity, usual class: cytotoxic; 410,000 compounds, 0.76% hits; AID 588856; also: potency is read from the fitted curve at half-maximal effect
#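 CellTiter-Glo luminescence gave cytotoxicity after 18 hours at 37 degrees C. The cells were HepG2 CAGA-GFP in 1% FBS DMEM, stimulated with 500 pg/mL TGF-beta after compound addition. %Activity was normalised to no-cell wells (complete cell-killing) and DMSO (no toxicity), and curves were fitted and classified.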
# DT40 TDP1 no CPT = qHTS for Inhibitors of human tyrosyl-DNA phosphodiesterase 1 (TDP1): qHTS in cells in absence of CPT; DT40 Tdp1-/- hTDP1 cells, no CPT, ATP luminescence, 48 h; Potency, µM (titrated, usually from 46.2 µM), for inactives: at the highest dose activity change, negative = growth inhibition, most hits filed as inhibitors; 420,000 compounds, 15% hits; AID 686978, 2013; also: potency is read from the fitted curve at half-maximal effect; % is scaled to controls: 0 for no effect and ±100 for the full control effect; nearly all actives have a fitted effect of over 55% in size
#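 Chicken DT40 Tdp1-/- cells stably complemented with human TDP1 were seeded at 400 cells/well with DMSO in place of 20 nM camptothecin. After compound pinning, cells grew at least 48 hr at 37 °C; viability read by CellTiter-Glo luminescence.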
# Active calls of the source: *; ? = inconclusive; . = no result given; [ ] = remark or other dose. The list is not random: actives were taken first. Their share in the collection is about 18%. Unless noted, calls follow the shape of the dose curve; as a rule, active = well fitted curve in the direction sought with a large enough effect; inconclusive = small, poorly fitted or top-dose-only effect, or another doubt; inactive = no such curve, though single readings can be large; an effect the other way counts as inactive or inconclusive.
SMILES,IL1B secr inh,TDP1 block,DT40 TDP1 CPT,TGFb inhibitor,HepG2 tox,DT40 TDP1 no CPT
CC(C)(C)c1cc(C(=O)N/N=C/c2ccccc2O)n(-c2ccccc2)n1,62,5%,6.5µM*,?,-33%,6.5µM*
N=c1c(C(=O)NC2CCCCC2)cc2c(=O)n3ccccc3nc2n1Cc1ccccc1,21,2%,?,17%,1%,?
CCc1ccccc1NC(=O)c1ccc(S(=O)(=O)N2CCCC2)cc1,3,.,10%,10%,-11%,-11%
CC(C)N(C(=O)[C@H]1C[C@H](CC(=O)NC(C)(C)C)C(=O)N2CCc3c([nH]c4cc(-c5ccco5)ccc34)[C@]12C)C(C)C,-67*,5%[56.1 µM],?,?,-22%,?
CC(Oc1ccccc1)C(=O)Nc1ccc(S(=O)(=O)N2CCCC2)cc1 (stereo unspecified),-7,.,-14%,-4%,-1%,?
COc1cccc(CNc2nc(Cl)nc3nc[nH]c23)c1,.,0%,16µM*,1%,-10%,7.9µM*
Cc1ccc(-c2nn(C)c(=O)c3ccccc23)cc1CNC(=O)c1ccco1,11,1%,-2%,-6%,6%,-3%
O=C(N/N=C/c1cc2c(cc1Cl)OCO2)c1cc(-c2ccccc2)n[nH]1,?,3%,?,3%,-35%,?
Cc1c(Cl)cccc1NC(=S)N1CCCN(Cc2ccccc2F)C1,-18,2%,-27%,?,-4%,-24%
COc1cccc(/C=N/NC(=O)c2cc3c(OC)ccc(OC)c3[nH]2)c1O,80,.,6.5µM*,?,0%,4.1µM*
CCOc1ccc(OCC)c(NC(=O)C2CCCN(S(=O)(=O)c3c(C)n[nH]c3C)C2)c1 (stereo unspecified),-1,11%,-13%,2%,4%,-24%
Cc1ccccc1-n1c(SCc2cccc(F)c2)nc2[nH]ncc2c1=O,-74*,6%,?,-24%,-29%,?
C/C(=N\NC(=O)c1ccc(F)cc1)c1ccccn1,-66*,.,0.92µM*,1.1µM*,-44%,1µM*
CCCNC(=O)CN1C(=O)c2cccnc2Sc2ccccc21,.,3%,6%,-26%,-27%,2%
C[C@@]12C(=O)Nc3ccc(Cl)cc3C(=O)N1[C@H]1c3ccccc3OC[C@@H]1[C@@H]2c1ccccc1,?,0%,?,-17%,-6%,?
Cc1ccccc1OCC(O)CN1CCN(CC(O)COc2ccccc2C)C(C)C1 (stereo unspecified),-63*,.,?,?,-40%,16µM*
COc1cc2c(cc1OC)C(c1ccc(-c3cc(Cl)ccc3Cl)o1)=NCC2,-93*,-9%,2.6µM*,0%,-32%,1.6µM*
CN(c1ccc(/C=C/c2ccccc2)cc1)P1(=O)NCCCO1 (stereo unspecified),.,.,-16%,1%,-19%,-9%
COc1ccc(CNC(=O)c2cc(S(=O)(=O)N3CCCCC3)ccc2Cl)cc1OC,-9,0%,?,-27%,-31%,18µM*
O=C(O)c1cn2c3c(ccc(Cl)c3c1=O)OCC2,4,.,-19%,-9%,-16%,?
O=C(CCN1CCCCCC1)Nc1ccc2c(c1)OCCO2,-27,-2%,5%,?,6%,-9%
CCOC(=O)[C@]12CCC=C1N(Cc1ccc(Cl)cc1Cl)C(=O)[C@H](CC(=O)NCc1ccc(C)o1)C2,.,.,?,.,.,18µM*
COc1ccc(-c2oc3ccccc3c(=O)c2OC(C)=O)cc1,19,0%,23µM*,?,-19%,16µM*
